{
  "source": "PubChem BioAssay (Tox21)",
  "note": "Where “and” joins values, the source holds several entries; their conditions need not be identical. Identical values can stand only once. Inconclusive results are not listed. Entries that show only a call come without a potency. Calls of active or inactive are those of the source. Calls come from the whole dose curve. Potency is the fitted concentration of half-maximal effect.",
  "data": [
    {"assay": "qHTS assay for small molecules that induce genotoxicity in human embryonic kidney cells expressing luciferase-tagged ATAD5 - cell viability (AID 651634); note: nearly all actives have a fitted effect of over 25% in size", "settings": "HEK293T ATAD5-luc cells viability, CellTiter-Fluor, 15.5 h; series mostly up to 83.3 µM", "description": "National Center for Advancing Translational Sciences [NCATS]\nNIH Chemical Genomics Center [NCGC]\nU.S. Environmental Protection Agency [EPA]\nNational Institutes of Environmental Health Sciences [NIEHS]\nNational Toxicology Program [NTP]\nU.S. Food and Drug Administration [FDA]\nEnhanced Level of Genome Instability Gene 1 (ELG1; human ATAD5) protein levels increase in response to various types of DNA damage. Using a luciferase reporter-gene tagged with ElG1, a cell-based assay [developed by Kyungjae Myung, NHGRI, NIH] was used to measure the induction of ATAD5 in human embryonic kidney cells (HEK293T). So, increase in luciferase activity can be used to identify the compounds that cause genetic stress. In addition to genotoxicity, these cells were also used to test for cytotoxicity by measuring the protease activity within live cells.\nTox21 Assay Protocol Summary:\nFor cytotoxicity screening, 2,000 cells in 5 uL/well were dispensed into white, solid-bottom 1536-well plates using a Multidrop Combi (Thermo Scientific) dispenser. Following transfer of 23 nL compound or DMSO vehicle by a pin tool, the plates were incubated 15.5 hr at 37C and 5% CO2. 1 ul CellTiter-Fluor reagent (Promega, Madison, WI) was then added to each plate and following 30 min incubation at 37C, fluorescence intensity was quantified on a ViewLux CCD-based plate reader.", "values": [
      {"smiles": "O=C(Cc1ccccc1)c1ccccc1", "Potency": "inactive"},
      {"smiles": "C[C@]12CC[C@H]3[C@@H](CCC4=CC(=O)CC[C@@H]43)[C@@H]1CC[C@@H]2OC(=O)CCc1ccccc1", "Potency": "inactive"},
      {"smiles": "CC(C)CCCCCCCOC(=O)c1ccccc1C(=O)OCCCCCCCC(C)C", "Potency": "inactive"},
      {"smiles": "FC(Cl)(Cl)C(F)(Cl)Cl", "Potency": "inactive"},
      {"smiles": "CON(C)C(=O)Nc1ccc(Cl)cc1", "Potency": "inactive"},
      {"smiles": "C1CS1", "Potency": "inactive"},
      {"smiles": "O=C(Cc1ccccc1)OCCc1ccccc1", "Potency": "inactive"},
      {"smiles": "O=[N+]([O-])O[C@H]1CO[C@H]2[C@@H]1OC[C@H]2O[N+](=O)[O-]", "Potency": "inactive"},
      {"smiles": "CC(C)CCON=O", "Potency": "inactive"},
      {"smiles": "Nc1cc(Cl)cc(C(=O)O)c1Cl", "Potency": "inactive"},
      {"smiles": "O=C(Cl)OCCOCCOC(=O)Cl", "Potency": "inactive"},
      {"smiles": "CC(C)(C)OOC(C)(C)CCC(C)(C)OOC(C)(C)C", "Potency": "inactive"},
      {"smiles": "Oc1cccc(Cl)c1", "Potency": "inactive"},
      {"smiles": "COC1=CC(=O)O[C@@H](/C=C/c2ccc3c(c2)OCO3)C1", "Potency": "inactive"},
      {"smiles": "CN(C1CCCCC1)C1CCCCC1", "Potency": "inactive"},
      {"smiles": "C[C@H]1O[C@H](OC2[C@@H](O)[C@@H](O)C(O)[C@H](O)[C@H]2O)[C@@H](N)C[C@@H]1N=C(N)C(=O)O", "note": "(stereo not given in full)", "Potency": "inactive"},
      {"smiles": "COC1CC(=C(c2cccs2)c2cccs2)C[N+](C)(C)C1", "note": "(stereo not given)", "Potency": "inactive"},
      {"smiles": "C[N+]1(CCF)[C@@H]2CC[C@H]1CC(OC(=O)C(O)(c1ccccc1)c1ccccc1)C2", "note": "(stereo not given in full)", "Potency": "inactive"},
      {"smiles": "CC(Cl)C(=O)O", "note": "(stereo not given)", "Potency": "inactive"},
      {"smiles": "O=C1c2ccccc2C(=O)N1SC(Cl)(Cl)Cl", "Potency": "60.3 µM (active)"},
      {"smiles": "CC(C)(C)CC(C)(C)c1ccc(O)cc1", "Potency": "61.1 µM (active)"},
      {"smiles": "COCc1cnc(C2=NC(C)(C(C)C)C(=O)N2)c(C(=O)O)c1", "note": "(stereo not given)", "Potency": "inactive"},
      {"smiles": "CCC1(CCC(C)C)C(=O)NC(=O)NC1=O", "Potency": "inactive"},
      {"smiles": "CCCC[N+](CCCC)(CCCC)CCCC", "Potency": "inactive"},
      {"smiles": "N#CC(C#N)=C(C#N)C#N", "Potency": "inactive"},
      {"smiles": "Cc1nnc(-c2ccccc2)c(=O)n1N", "Potency": "inactive"},
      {"smiles": "CCCN(CCOc1c(Cl)cc(Cl)cc1Cl)C(=O)n1ccnc1", "Potency": "inactive"},
      {"smiles": "CCCCCl", "Potency": "inactive"},
      {"smiles": "O=C(O)c1cc(Cl)ccc1Cl", "Potency": "inactive"},
      {"smiles": "CC(C)(C#N)C(C)(C)C#N", "Potency": "inactive"},
      {"smiles": "CCC1CCC(=O)O1", "note": "(stereo not given)", "Potency": "inactive"},
      {"smiles": "O=C(CCl)CCl", "Potency": "63.4 µM (active) and 54.5 µM (active)"},
      {"smiles": "C[N+](C)(C)CC1CO1", "note": "(stereo not given)", "Potency": "inactive"},
      {"smiles": "CCCCCCCCP(=O)(O)O", "Potency": "inactive"},
      {"smiles": "CCOP(=S)(OCC)Oc1ccc(S(C)=O)cc1", "note": "(stereo not given)", "Potency": "inactive"},
      {"smiles": "CCOC(=O)c1cn2nc(OP(=S)(OCC)OCC)cc2nc1C", "Potency": "inactive"},
      {"smiles": "Cc1cnc(C2=NC(C)(C(C)C)C(=O)N2)c(C(=O)O)c1", "note": "(stereo not given)", "Potency": "inactive"},
      {"smiles": "CCC1(CC)C(=O)NC(=O)NC1=O", "Potency": "inactive"},
      {"smiles": "C=CCOCC1CO1", "note": "(stereo not given)", "Potency": "inactive"},
      {"smiles": "C[C@H](N)[C@H](O)c1ccc(O)c(O)c1", "Potency": "inactive"}
    ]}
  ]
}
